TDP1 cell noCPT: qHTS for Inhibitors of human tyrosyl-DNA phosphodiesterase 1 (TDP1): qHTS in cells in absence of CPT | Potency, µM (series often up to 46.2 µM), inactives show at the top dose activity change, negative = growth inhibition, actives largely listed as inhibitors | hit rate 15% among 420,000 | DT40 Tdp1-/- hTDP1 cells, no CPT, ATP luminescence, 48 h; also: nearly all actives have a fitted effect of over 55% in size
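Readout: luminescence from CellTiter-Glo after 30 min in the dark at RT. Cells: DT40 Tdp1-/- with stable hTDP1, 400/well. Exposure: compounds alone, ≥48 hr, 37 °C.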
KB-V1 cytotox: qHTS assay for MDR1-selective chemotherapeutics: Primary screen using the drug-selected MDR subline cells KB-V1; KB-V1 MDR cells viability, CellTiter-Glo, 72 h; Potency, µM (titrated, usually from 46.1 µM), actives largely listed as cytotoxic; hit rate 3.4% among 400,000; AID 1347076, 2019; also: nearly all actives have a fitted effect of over 60% in size
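Following 72 h at 37 degrees C with compound, KB-V1 cell viability was read by CellTiter-Glo luminescence, medium being phenol-red-free DMEM plus 10% FBS; concentration-response parameters came from normalized, curve-fitted qHTS data.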
HT1080 IDH1KD tx: qHTS for induction of synthetic lethality in tumor cells producing 2HG: qHTS for the HT-1080-IDH1KD cell line | HT-1080 IDH1 knockdown viability, ATP luminescence, 48 h | Potency, µM (top dose mostly 46.1 µM), for the others: at the highest dose activity, negative = toxicity, hits mostly cytotoxic | hit rate 2% among 360,000 | AID 686971, 2013;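 also: 0% = DMSO wells and -100% = cell-free medium wells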
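Knockdown cells (IDH1KD HT-1080) received compounds 2 h after plating at 750 cells/well and were kept 48 h at 37 °C in 5% FBS RPMI. A CellTiter-Glo luminescence read gave % activity for curve fitting.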
HT1080NT lethal: qHTS for induction of synthetic lethality in tumor cells producing 2HG: qHTS for the HT-1080-NT fibrosarcoma cell line; HT-1080-NT fibrosarcoma viability, CellTiter-Glo ATP luminescence, 48 h; hit rate 1.6% among 360,000; AID 686970, 2013; Potency, µM (titrated, usually from 46.1 µM), without a hit: at the top dose activity, negative = less viability, hits mostly cytotoxic;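 also: NT is the 2HG producing partner of a matched IDH1 knockdown line; 0% = DMSO-treated cells and -100% = media-only wells without cells; nearly all actives have a fitted effect of over 55% in size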
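Fibrosarcoma NT cells, 750 per well in 5% FBS RPMI, were exposed to compound for 48 hours. Viability: CellTiter-Glo luminescence.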
DT40 TDP1 CPT: qHTS for Inhibitors of human tyrosyl-DNA phosphodiesterase 1 (TDP1): qHTS in cells in presence of CPT; hit rate 12% among 420,000; Potency, µM (doses to about 46.2 µM), without a hit: at the top dose activity change, negative = growth inhibition, most hits filed as inhibitors; AID 686979, 2013; chicken DT40 Tdp1-/-;hTDP1 cells + 20 nM CPT, ATP luminescence, 48 h; also: nearly all actives have a fitted effect of over 55% in size
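Cell growth measured by CellTiter-Glo luminescence after a minimum 48 h, 37 C compound exposure with 20 nM CPT in Tdp1-knockout DT40 cells stably expressing hTDP1, seeded 400/well; qHTS titration format.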
KB-3-1 tox: qHTS assay for MDR1-selective chemotherapeutics: Primary screen using the parental adenocarcinoma cell KB-3-1; KB-3-1 viability, CellTiter-Glo ATP luminescence, 72 h; Potency, µM (highest dose often 46.1 µM), actives largely listed as cytotoxic; hit rate 1.4% among 400,000; AID 1347075, 2019; also: nearly all actives have a fitted effect of over 60% in size
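Here the drug-naive KB-3-1 line serves as comparator for MDR sub-line selectivity; cells received compound titrations, 72 h at 37 °C, then CellTiter-Glo readout.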
* = called active by the depositor; i = inactive; ? = inconclusive; nt = no result shown; [ ] = another dose, or the depositor's remark. Most compounds without a hit are left out; they make up all but 19% or so of the library. Calls follow the shape of the dose curve; as a rule, active = well fitted curve in the direction sought with a large enough effect; inconclusive = small, poorly fitted or top-dose-only effect, or another doubt; inactive = no such curve, though single readings can be large; an effect the other way counts as inactive or inconclusive. Unless noted, % is scaled to controls: 0 for no effect and ±100 for the full control effect; potency is read from the fitted curve at half-maximal effect.

SMILES | TDP1 cell noCPT | KB-V1 cytotox | HT1080 IDH1KD tx | HT1080NT lethal | DT40 TDP1 CPT | KB-3-1 tox
Cc1ccc(CNC(=O)c2c[nH]n3c(=O)c(Cc4ccc(Cl)cc4)c(C)nc23)cc1 | ? | i | nt | nt | ? | i
Cc1cnc(C(=O)Nc2ccc(C)c(S(=O)(=O)N3CCCCC3)c2)cn1 | -21.4% | i | -6.0% | 1.5% | -1.7% | i
NC(=O)c1nn(-c2ccccc2)nc1NC(=O)CSc1nnnn1-c1ccc(Cl)cc1 | 16.4µM* | i | -6.9% | 1.2% | ? | i
CC1(C(=O)N2CCC(CC3CC(c4cccc(Br)c4)=NO3)(C(=O)NCC3CCCCC3)CC2)CC1 (stereo unspecified) | 18.4µM* | i | ? | -12.4% | 18.4µM* | i
CC(NC(=O)COC(=O)/C=C/c1ccc2c(c1)OCO2)c1ccccc1 (stereo unspecified) | -8.2% | i | 0.0% | -3.7% | -0.4% | i
COc1ccc(C(=O)NC(CC(C)C)C(=O)O)cc1OC (stereo unspecified) | 0.9% | i | 4.0% | 6.4% | 5.8% | i
CCCCC1CC(C)(C(=O)CSc2nc3ccccc3s2)OC1=O (stereo unspecified) | 0.651µM* | i | -3.8% | -11.6% | -3.1% | i
Cn1c(C(=O)Nc2ccc(Cl)cc2)cc2cc(Cl)ccc21 | -11.3% | i | -13.6% | -6.4% | -24.8% | i
CC(C)c1nc2oc3c(NCC4CCCO4)ncnc3c2c2c1CCC2 (stereo unspecified) | 16.4µM* | ? | -19.1% | -24.0% | 25.9µM* | i
CN(C(=O)COC(=O)c1c2c(nc3ccccc13)CCCC2)c1c(N)n(Cc2ccccc2)c(=O)[nH]c1=O | -16.0% | i | -21.0% | -29.5% | -4.6% | i
O=[N+]([O-])c1ccc(O)c(Nc2ncnc3ccc(Br)cc23)c1 | 11.6µM* | i | ? | ? | -20.4% | ?
Cc1ccc(OCCCC(=O)N(C)CC(=O)Nc2ccccc2Cl)cc1 | -20.2% | i | 2.8% | 5.9% | -5.3% | i
Cc1ccc(-c2cc(C(=O)O)n(-c3ccc(S(N)(=O)=O)cc3)n2)cc1 | -1.7% | ? | 0.6% | 0.4% | 0.1% | i
CCN1CCN(c2cc(C)c3cc(NC(=O)c4cncc(Br)c4)ccc3n2)CC1 | ? | ? | -4.3% | -9.8% | ? | i
CCOC(=O)C1=C(C)NC(=O)NC1c1cccc(OC)c1OCc1ccccc1Cl (stereo unspecified) | ? | 13µM* | ? | -24.7% | 8.2µM* | i
Cc1ccc(NC(=O)CNc2cccc(S(=O)(=O)N3CCOCC3)c2)cc1F | ? | i | -16.4% | -2.4% | ? | i
C=C(C)COc1ccc(-c2nc(N)ncc2Oc2ccc(OC)cc2)c(O)c1 | 29.1µM* | ? | ? | ? | ? | i
CN1CCN(c2ccc(NC(=O)COc3ccccc3[N+](=O)[O-])cc2)CC1 | ? | ? | 4.6% | 0.8% | -1.9% | i
O=C(CCS(=O)(=O)c1ccccc1)Nc1nc(-c2ccc(F)cc2)cs1 | ? | i | 20.6µM* | ? | ? | i
CCN(CC(=O)Nc1c(F)cccc1F)C(=O)Cc1ccc(S(=O)(=O)N2CCOCC2)s1 | 0.5% | i | -1.7% | 1.1% | 2.3% | i
Nc1nonc1C(=O)N/N=C/c1cc(Br)ccc1O | 1.46µM* | i | 2.06µM* | ? | 0.92µM* | i
COc1ccc(C(C)(NC(C)=O)c2nc(-c3cccnc3)cs2)cc1 (stereo unspecified) | -10.5% | i | 14.6% | -1.4% | ? | i
Cc1cc(C(=O)N2CCc3ccccc32)n(-c2ccccc2)n1 | 18.4µM* | ? | ? | ? | ? | 10.3µM*
CCN(CC)C(=O)c1cccc(-c2csc(C(O)c3ccco3)n2)c1 (stereo unspecified) | ? | i | -12.8% | 4.5% | 20.6µM* | i
O=C(c1cc2ccccc2oc1=O)N1CCN(c2ccc(Cl)cc2)CC1 | 20.6µM* | i | nt | nt | ? | i
SMILES | TDP1 cell noCPT | KB-V1 cytotox | HT1080 IDH1KD tx | HT1080NT lethal | DT40 TDP1 CPT | KB-3-1 tox
Cc1onc(-c2ccccc2)c1C(=O)Nc1ccc(NC(=O)c2c(-c3ccccc3)noc2C)cc1 | -18.9% | i | 3.5% | 1.2% | -2.0% | i
COc1ccc(OCCOC(=O)CNC(=O)c2ccc(F)cc2)cc1 | 3.6% | i | 9.4% | 8.8% | -0.2% | i
CCC(=O)N(c1nnc(SCC(=O)Nc2ccccc2Cl)s1)C1CC1 | 13.2% | i | 9.9% | -3.9%[9.24 µM] | 0.1% | i
O=C1NC(=S)S/C1=C\c1ccc(SCc2ccco2)o1 | ? | ? | -6.0% | -8.3% | 18.4µM* | i
O=C(Nc1nc(-c2ccc(Cl)cc2Cl)cs1)C1CCCO1 (stereo unspecified) | ? | ? | 3.8% | 3.4% | ? | i
CCc1nnc(NC(=O)CSc2nnc(CNc3cccc(Cl)c3)n2CC)s1 | -2.6% | i | -3.2% | 0.5% | -18.9% | i
COc1cc(CNC(C)c2ccccc2)cc(Br)c1OCc1ccccc1 (stereo unspecified) | 9.2µM* | ? | ? | 16.4µM* | -94.0% | ?
CC(=O)c1ccc(Nc2nc(-c3ccccc3)nc3ccccc23)cc1 | 20.6µM* | i | -19.6% | ? | ? | i
CCOc1cc2c3c(c1)C1(Nc4ccccc4S1)C(=O)N3C(C)(C)CC2C (stereo unspecified) | ? | i | ? | ? | 18.4µM* | i
CC(C)N(C(=O)Cn1cc(S(=O)(=O)CC(=O)Nc2ccccc2)c2ccccc21)C(C)C | -28.5% | ? | -13.4% | -0.1% | ? | i

Screening data deposited in PubChem by National Center for Advancing Translational Sciences (NCATS).
